# What was measured:
# Assay in all cases: DAPPL (digital affinity profiling via proximity ligation, sequencing); 10 mM Tris-HCl pH 7.5, 50 mM NaCl, 1 mM DTT, 4% glycerol, room temperature, 30 min; GST-TFs on glutathione beads, 16-mer random dsDNA library, 0.1% formaldehyde crosslink after washing; high values mean tight binding
# [1] = biological target: T1, FLI1 (Homo sapiens, UniProt Q01543 1-452); settings: protein: recombinant; tags: N-terminal GST; dsDNA, one strand shown
# T1 sequence: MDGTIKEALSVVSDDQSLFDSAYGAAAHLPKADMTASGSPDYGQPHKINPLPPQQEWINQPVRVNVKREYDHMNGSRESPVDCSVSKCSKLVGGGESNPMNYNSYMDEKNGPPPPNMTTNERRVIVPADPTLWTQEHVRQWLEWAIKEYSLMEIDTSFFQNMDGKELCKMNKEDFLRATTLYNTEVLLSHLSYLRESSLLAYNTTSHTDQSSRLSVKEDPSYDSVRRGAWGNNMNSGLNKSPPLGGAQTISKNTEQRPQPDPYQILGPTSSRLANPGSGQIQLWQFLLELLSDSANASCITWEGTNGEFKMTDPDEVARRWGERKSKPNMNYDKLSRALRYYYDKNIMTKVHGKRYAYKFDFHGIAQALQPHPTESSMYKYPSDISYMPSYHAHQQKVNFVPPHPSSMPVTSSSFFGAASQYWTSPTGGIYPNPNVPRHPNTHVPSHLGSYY
# In short: (§1)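 GST fusions of human transcription factors were expressed in yeast and captured with glutathione beads. Once given DNA barcodes and pooled alongside a tag-only sample, they were incubated for 30 min at room temperature with 200 nmole of a random double-stranded 16-mer DNA library in Tris/NaCl/DTT/glycerol buffer, then washed, crosslinked (0.1% formaldehyde), proximity-ligated, PCR-amplified and sequenced on an Illumina NextSeq500. The binding signal of each hexamer is its read frequency for a factor divided by its frequency for the tag-only sample.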
# [2] = biological target: T2, ELK1 (Homo sapiens, UniProt P19419 1-428); settings: protein: recombinant; tags: N-terminal GST; dsDNA, one strand shown
# T2 sequence: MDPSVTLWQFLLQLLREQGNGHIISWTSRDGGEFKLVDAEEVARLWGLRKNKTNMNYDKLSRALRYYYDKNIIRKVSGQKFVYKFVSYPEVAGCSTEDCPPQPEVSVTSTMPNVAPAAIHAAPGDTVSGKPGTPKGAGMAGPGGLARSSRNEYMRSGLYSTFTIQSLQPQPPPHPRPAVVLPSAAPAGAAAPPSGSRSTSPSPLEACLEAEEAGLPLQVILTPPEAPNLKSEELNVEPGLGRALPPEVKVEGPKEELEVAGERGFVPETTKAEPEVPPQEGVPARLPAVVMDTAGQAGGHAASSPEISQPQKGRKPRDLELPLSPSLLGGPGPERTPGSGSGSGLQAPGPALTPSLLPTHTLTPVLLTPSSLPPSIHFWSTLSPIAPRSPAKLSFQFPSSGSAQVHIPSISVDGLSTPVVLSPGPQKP
# In short: as §1
# [3] = biological target: T3, GABPA (Homo sapiens, UniProt Q06546 1-454); settings: protein: recombinant; tags: N-terminal GST; dsDNA, one strand shown
# T3 sequence: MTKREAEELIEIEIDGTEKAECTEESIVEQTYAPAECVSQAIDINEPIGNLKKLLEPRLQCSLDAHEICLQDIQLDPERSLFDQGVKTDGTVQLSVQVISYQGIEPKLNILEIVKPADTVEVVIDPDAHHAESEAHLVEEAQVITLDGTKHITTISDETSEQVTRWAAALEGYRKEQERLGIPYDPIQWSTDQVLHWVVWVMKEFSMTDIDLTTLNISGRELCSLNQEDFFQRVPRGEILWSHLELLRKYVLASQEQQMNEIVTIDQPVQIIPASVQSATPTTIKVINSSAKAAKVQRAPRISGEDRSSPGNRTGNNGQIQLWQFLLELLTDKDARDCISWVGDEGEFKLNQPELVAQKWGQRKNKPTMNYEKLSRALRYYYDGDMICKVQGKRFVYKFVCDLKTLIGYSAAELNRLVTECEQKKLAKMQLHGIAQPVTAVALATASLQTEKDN
# In short: as §1
# [4] = biological target: T4, ERG (Homo sapiens, UniProt P11308 1-479); settings: protein: recombinant; tags: N-terminal GST; dsDNA, one strand shown
# T4 sequence: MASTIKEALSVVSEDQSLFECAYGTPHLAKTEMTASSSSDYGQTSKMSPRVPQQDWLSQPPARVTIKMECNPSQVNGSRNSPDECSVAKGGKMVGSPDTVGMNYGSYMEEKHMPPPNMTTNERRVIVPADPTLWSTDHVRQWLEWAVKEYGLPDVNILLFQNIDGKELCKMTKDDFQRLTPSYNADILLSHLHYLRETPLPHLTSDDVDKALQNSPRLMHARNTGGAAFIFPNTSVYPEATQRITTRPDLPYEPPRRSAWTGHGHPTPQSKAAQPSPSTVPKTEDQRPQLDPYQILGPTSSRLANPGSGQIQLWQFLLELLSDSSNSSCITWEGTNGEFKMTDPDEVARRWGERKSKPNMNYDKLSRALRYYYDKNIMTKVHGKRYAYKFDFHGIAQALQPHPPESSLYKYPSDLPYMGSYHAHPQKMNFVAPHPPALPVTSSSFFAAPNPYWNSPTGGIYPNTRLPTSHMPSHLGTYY
# In short: as §1
# [5] = biological target: ELF1 (Homo sapiens, UniProt P32519 1-619); settings: protein: recombinant; tags: N-terminal GST; dsDNA, one strand shown
# In short: as §1
# [6] = biological target: T5, EHF (Homo sapiens, UniProt Q9NZC4 1-300); settings: protein: recombinant; tags: N-terminal GST; dsDNA, one strand shown
# T5 sequence: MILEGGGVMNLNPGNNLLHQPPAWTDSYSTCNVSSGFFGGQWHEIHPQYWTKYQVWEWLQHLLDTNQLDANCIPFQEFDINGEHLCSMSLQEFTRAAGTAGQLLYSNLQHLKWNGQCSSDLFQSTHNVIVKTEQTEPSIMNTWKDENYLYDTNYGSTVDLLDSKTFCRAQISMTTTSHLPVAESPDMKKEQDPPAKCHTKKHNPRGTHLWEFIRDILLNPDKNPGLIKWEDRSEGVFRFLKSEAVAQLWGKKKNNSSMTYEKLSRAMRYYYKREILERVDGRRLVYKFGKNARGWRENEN
# In short: as §1
# [7] = biological target: SPI1 (Homo sapiens, UniProt P17947 1-270); settings: protein: recombinant; tags: N-terminal GST; dsDNA, one strand shown
# In short: as §1
# [8] = biological target: SPIB (Homo sapiens, UniProt Q01892 1-262); settings: protein: recombinant; tags: N-terminal GST; dsDNA, one strand shown
# In short: as §1
# [9] = biological target: T6, ELK3 (Homo sapiens, UniProt P41970 1-407); settings: protein: recombinant; tags: N-terminal GST; dsDNA, one strand shown
# T6 sequence: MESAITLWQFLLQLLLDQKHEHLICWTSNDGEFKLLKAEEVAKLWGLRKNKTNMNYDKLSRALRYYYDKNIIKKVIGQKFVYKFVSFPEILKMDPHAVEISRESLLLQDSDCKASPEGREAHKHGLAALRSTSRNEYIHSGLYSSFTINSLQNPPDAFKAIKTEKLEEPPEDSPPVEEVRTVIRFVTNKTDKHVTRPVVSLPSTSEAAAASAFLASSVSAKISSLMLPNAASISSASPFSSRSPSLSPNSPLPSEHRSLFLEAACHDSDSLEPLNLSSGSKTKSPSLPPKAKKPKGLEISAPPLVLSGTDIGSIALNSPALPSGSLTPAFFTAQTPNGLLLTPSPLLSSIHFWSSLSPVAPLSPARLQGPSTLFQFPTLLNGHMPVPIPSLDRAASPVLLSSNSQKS
# In short: as §1
# [10] = biological target: T7, FEV (Homo sapiens, UniProt Q99581 1-238); settings: protein: recombinant; tags: N-terminal GST; dsDNA, one strand shown
# T7 sequence: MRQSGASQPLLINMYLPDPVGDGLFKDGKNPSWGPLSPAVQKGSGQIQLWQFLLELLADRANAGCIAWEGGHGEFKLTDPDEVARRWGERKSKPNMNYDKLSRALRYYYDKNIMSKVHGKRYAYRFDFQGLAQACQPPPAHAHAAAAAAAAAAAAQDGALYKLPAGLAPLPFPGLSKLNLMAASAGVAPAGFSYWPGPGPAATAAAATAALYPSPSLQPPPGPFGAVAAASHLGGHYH
# In short: as §1
# [11] = biological target: ETV5 (Homo sapiens, UniProt P41161 1-510); settings: protein: recombinant; tags: N-terminal GST; dsDNA, one strand shown
# In short: as §1
# [12] = biological target: HSF1 (Homo sapiens, UniProt Q00613 1-529); settings: protein: recombinant; tags: N-terminal GST; chain copies: 3; dsDNA, one strand shown
# In short: as §1
# [13] = biological target: T8, SPIC (Homo sapiens, UniProt Q8N5J4 1-248); settings: protein: recombinant; tags: N-terminal GST; dsDNA, one strand shown
# T8 sequence: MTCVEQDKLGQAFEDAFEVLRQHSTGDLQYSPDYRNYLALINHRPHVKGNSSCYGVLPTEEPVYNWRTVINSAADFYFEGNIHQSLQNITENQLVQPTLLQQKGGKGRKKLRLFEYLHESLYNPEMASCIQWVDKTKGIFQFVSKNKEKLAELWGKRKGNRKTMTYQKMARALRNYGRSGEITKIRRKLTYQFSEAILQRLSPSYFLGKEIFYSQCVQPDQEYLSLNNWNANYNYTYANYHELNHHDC
# In short: as §1
# [14] = biological target: ELF4 (Homo sapiens, UniProt Q99607 1-663); settings: protein: recombinant; tags: N-terminal GST; dsDNA, one strand shown
# In short: as §1
# [15] = biological target: T9, ELK4 (Homo sapiens, UniProt P28324-2 1-405); settings: protein: recombinant; tags: N-terminal GST; dsDNA, one strand shown
# T9 sequence: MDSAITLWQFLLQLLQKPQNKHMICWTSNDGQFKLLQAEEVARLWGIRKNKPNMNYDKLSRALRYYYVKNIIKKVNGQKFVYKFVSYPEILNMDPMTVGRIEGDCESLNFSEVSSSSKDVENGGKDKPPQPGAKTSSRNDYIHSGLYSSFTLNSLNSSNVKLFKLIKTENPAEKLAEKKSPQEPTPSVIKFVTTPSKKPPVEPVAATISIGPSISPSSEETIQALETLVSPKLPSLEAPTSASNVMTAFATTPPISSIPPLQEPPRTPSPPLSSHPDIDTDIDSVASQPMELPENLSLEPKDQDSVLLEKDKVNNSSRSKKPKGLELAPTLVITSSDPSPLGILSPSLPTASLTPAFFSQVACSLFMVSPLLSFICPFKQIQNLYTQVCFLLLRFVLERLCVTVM
# In short: as §1
# [16] = biological target: T10, ETV2 (Homo sapiens, UniProt O00321 1-342); settings: protein: recombinant; tags: N-terminal GST; dsDNA, one strand shown
# T10 sequence: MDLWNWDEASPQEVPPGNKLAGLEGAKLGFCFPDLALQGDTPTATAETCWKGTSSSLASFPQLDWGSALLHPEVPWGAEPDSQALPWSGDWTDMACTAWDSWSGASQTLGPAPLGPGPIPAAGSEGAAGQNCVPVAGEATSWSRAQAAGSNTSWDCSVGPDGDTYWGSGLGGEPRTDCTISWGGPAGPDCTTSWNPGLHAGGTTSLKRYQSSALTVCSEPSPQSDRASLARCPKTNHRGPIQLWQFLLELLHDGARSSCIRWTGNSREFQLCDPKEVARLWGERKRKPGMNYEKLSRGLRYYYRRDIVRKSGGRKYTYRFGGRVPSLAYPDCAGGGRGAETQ
# In short: as §1
# [17] = biological target: T11, ELF3 (Homo sapiens, UniProt P78545 1-371); settings: protein: recombinant; tags: N-terminal GST; dsDNA, one strand shown
# T11 sequence: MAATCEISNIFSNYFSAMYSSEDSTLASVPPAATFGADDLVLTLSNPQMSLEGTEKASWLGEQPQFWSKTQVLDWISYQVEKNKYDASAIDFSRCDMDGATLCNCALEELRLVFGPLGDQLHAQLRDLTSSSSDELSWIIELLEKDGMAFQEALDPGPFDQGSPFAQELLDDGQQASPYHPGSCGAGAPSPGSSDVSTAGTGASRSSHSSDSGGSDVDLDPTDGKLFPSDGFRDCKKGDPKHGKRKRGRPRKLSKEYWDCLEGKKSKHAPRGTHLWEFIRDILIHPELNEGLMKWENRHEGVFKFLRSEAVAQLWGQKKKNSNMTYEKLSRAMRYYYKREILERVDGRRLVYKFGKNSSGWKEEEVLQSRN
# In short: as §1
# [18] = biological target: CRX (Homo sapiens, UniProt O43186 1-299); settings: protein: recombinant; tags: N-terminal GST; dsDNA, one strand shown
# In short: as §1
# [19] = biological target: ETV1 (Homo sapiens, UniProt P50549 1-477); settings: protein: recombinant; tags: N-terminal GST; dsDNA, one strand shown
# In short: as §1
# HSF1, sequence (Q00613 whole entry): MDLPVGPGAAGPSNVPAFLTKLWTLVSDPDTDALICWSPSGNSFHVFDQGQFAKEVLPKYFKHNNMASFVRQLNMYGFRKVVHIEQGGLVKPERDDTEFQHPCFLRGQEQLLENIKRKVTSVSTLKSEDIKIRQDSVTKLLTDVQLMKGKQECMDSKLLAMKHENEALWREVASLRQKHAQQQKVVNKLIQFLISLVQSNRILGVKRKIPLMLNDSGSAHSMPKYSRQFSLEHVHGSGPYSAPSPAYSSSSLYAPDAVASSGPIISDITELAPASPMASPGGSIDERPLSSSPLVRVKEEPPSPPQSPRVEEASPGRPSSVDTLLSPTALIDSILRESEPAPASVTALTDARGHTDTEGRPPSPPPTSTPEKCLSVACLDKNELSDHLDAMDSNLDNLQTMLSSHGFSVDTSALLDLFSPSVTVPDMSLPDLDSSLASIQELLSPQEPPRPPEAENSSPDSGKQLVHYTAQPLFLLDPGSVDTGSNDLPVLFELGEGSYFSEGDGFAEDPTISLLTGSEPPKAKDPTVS
# ELF4, sequence (Q99607 whole entry): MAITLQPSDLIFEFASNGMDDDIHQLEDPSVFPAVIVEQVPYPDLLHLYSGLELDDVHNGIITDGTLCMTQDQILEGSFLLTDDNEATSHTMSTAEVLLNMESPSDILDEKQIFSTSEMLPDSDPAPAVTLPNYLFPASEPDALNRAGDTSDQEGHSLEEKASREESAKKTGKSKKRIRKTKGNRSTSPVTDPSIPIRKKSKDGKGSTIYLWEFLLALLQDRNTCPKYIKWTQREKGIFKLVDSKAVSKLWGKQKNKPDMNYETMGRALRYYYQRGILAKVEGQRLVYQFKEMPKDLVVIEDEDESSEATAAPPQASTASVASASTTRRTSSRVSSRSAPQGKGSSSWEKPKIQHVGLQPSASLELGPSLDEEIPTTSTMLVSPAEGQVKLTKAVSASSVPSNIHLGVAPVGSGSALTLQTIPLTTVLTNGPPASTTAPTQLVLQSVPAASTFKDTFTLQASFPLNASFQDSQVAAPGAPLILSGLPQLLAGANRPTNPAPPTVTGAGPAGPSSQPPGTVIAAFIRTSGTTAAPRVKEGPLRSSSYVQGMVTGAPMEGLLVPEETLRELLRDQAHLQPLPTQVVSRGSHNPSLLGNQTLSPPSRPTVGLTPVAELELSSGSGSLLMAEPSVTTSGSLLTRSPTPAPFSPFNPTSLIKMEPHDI
# SPIB, sequence (Q01892 whole entry): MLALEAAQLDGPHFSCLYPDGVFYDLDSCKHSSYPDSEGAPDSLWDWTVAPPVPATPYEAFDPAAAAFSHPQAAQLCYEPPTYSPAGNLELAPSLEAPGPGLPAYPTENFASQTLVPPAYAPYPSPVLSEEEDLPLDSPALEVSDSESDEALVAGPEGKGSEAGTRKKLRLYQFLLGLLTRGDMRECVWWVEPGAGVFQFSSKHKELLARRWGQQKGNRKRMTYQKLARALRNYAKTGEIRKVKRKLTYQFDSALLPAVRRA
# CRX, sequence (O43186 whole entry): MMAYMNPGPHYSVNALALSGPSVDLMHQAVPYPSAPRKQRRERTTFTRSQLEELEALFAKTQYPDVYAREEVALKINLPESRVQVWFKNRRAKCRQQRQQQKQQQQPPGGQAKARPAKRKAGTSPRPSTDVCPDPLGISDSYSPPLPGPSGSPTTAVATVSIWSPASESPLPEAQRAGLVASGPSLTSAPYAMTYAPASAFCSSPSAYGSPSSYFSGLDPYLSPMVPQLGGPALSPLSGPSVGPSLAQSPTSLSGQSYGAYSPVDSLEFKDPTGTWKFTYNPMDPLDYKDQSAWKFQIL
# ELF1, sequence (P32519 whole entry): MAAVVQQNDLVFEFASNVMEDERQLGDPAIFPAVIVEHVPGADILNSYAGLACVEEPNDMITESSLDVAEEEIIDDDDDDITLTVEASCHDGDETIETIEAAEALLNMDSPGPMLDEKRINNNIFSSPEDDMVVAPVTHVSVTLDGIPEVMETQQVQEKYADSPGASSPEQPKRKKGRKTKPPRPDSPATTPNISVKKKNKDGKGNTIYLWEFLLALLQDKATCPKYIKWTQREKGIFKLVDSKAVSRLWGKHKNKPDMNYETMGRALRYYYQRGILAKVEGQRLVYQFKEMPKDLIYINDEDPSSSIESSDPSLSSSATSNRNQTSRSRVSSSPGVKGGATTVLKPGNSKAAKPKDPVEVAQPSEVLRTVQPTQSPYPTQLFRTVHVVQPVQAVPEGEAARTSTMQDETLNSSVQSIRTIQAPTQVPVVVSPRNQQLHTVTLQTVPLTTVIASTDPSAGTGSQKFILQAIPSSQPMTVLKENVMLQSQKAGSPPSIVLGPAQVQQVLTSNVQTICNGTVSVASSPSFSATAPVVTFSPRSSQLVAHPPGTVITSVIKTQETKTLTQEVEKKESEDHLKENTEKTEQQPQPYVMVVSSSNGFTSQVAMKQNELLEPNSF
# ETV1, sequence (P50549 whole entry): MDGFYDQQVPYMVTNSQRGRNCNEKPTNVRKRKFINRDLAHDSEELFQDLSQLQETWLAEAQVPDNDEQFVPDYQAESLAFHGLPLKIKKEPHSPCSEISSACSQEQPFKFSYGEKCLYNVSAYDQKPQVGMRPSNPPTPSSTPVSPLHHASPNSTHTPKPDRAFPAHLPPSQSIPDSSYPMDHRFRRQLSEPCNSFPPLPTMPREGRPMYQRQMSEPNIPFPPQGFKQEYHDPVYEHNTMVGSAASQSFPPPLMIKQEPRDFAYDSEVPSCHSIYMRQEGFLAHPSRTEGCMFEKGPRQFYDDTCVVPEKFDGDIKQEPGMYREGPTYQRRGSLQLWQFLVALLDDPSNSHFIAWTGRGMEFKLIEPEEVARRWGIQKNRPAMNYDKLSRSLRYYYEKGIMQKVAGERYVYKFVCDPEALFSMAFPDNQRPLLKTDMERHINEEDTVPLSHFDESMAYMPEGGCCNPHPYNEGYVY
# ETV5, sequence (P41161 whole entry): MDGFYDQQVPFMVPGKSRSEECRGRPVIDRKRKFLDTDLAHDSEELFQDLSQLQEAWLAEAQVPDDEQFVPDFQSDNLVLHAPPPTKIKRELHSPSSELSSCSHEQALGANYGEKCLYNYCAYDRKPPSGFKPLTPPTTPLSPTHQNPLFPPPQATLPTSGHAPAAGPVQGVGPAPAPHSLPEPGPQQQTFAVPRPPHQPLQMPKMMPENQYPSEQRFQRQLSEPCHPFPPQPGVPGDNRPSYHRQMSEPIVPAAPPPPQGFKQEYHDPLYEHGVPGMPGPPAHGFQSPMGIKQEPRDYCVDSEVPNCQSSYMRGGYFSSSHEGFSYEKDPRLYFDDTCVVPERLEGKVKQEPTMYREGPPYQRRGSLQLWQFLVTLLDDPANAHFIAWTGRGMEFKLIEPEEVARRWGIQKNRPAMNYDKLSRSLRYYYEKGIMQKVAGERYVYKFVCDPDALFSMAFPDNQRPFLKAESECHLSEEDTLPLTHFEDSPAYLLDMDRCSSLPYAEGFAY
sequence,measurement,setting,value
CACTTC,binding signal,[1],"3.41 fold enrichment (6-mer frequency, TF over GST control)"
same,binding signal,[2],"3.77 fold enrichment (6-mer frequency, TF over GST control)"
same,binding signal,[3],"3.25 fold enrichment (6-mer frequency, TF over GST control)"
same,binding signal,[4],"4.19 fold enrichment (6-mer frequency, TF over GST control)"
same,binding signal,[5],"3.41 fold enrichment (6-mer frequency, TF over GST control)"
same,binding signal,[6],"3.63 fold enrichment (6-mer frequency, TF over GST control)"
same,binding signal,[7],"5.56 fold enrichment (6-mer frequency, TF over GST control)"
same,binding signal,[8],"3.54 fold enrichment (6-mer frequency, TF over GST control)"
same,binding signal,[9],"3.97 fold enrichment (6-mer frequency, TF over GST control)"
same,binding signal,[10],"5.06 fold enrichment (6-mer frequency, TF over GST control)"
same,binding signal,[11],"3.62 fold enrichment (6-mer frequency, TF over GST control)"
same,binding signal,[12],"1.3 fold enrichment (6-mer frequency, TF over GST control)"
same,binding signal,[13],"3.53 fold enrichment (6-mer frequency, TF over GST control)"
same,binding signal,[14],"3.48 fold enrichment (6-mer frequency, TF over GST control)"
same,binding signal,[15],"3.01 fold enrichment (6-mer frequency, TF over GST control)"
same,binding signal,[16],"3.4 fold enrichment (6-mer frequency, TF over GST control)"
same,binding signal,[17],"3.05 fold enrichment (6-mer frequency, TF over GST control)"
same,binding signal,[18],"1.07 fold enrichment (6-mer frequency, TF over GST control)"
same,binding signal,[19],"3.73 fold enrichment (6-mer frequency, TF over GST control)"

# Reference: PMC7862700, “An all-to-all approach to the identification of sequence-specific readers for epigenetic DNA modifications on cytosine”
